The results in this text go back to PubChem BioAssay (Tox21).

A short description of assay [1]: qHTS assay to identify small molecule agonists of the estrogen receptor beta (ER-beta) signaling pathway - cell viability counter screen (AID 1259380; active means well fitted curve in the direction sought with a large enough effect in the repeat runs; an effect the other way counts as inactive or inconclusive; further: nearly all actives have a fitted effect of over 30% in size; further: potency means the concentration at half of the fitted maximal effect). Summed up:
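Cytotoxicity is measured in parallel with the reporter screen: after 16 hr compound exposure at 37C and a 2 hr LiveBLAzer step, CellTiter-Glo is added to the same ER-beta-UAS-bla HEK293T wells and luminescence read after 30 min.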
(In general: qHTS replaces the single test concentration by a dilution series.)

Assay [2] is described as follows: qHTS assay to identify small molecule antagonists of the estrogen receptor beta (ER-beta) signaling pathway - cell viability counter screen (AID 1259382; active means well fitted curve in the direction sought with a large enough effect in the repeat runs; an effect the other way counts as inactive or inconclusive; further: nearly all actives have a fitted effect of over 55% in size; further: potency means the concentration at half of the fitted maximal effect). The gist of the method: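 Cytotoxicity counter screen multiplexed with the beta-lactamase antagonist assay: GripTite HEK293T ER-beta-bla cells were treated 16 hr with test chemicals in the presence of 1nM 17-beta-estradiol, and viability was measured by CellTiter-Glo.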

The target in assay [3] is Estrogen receptor (Homo sapiens) (UniProt P03372). The experiment in a line: qHTS assay to identify small molecule agonists of the estrogen receptor alpha (ER-alpha) signaling pathway in the presence of an antagonist (AID 1259383). Further: nearly all actives have a fitted effect of over 15% in size. Further: potency means the concentration at half of the fitted maximal effect. The gist of the method: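 Agonist-mode confirmation in the presence of the ER antagonist ICI-182,780 at 10.0nM final. Breast-derived VM7Luc4E2 reporter cells were exposed to compounds for 22hr, and ERE-driven luciferase was quantified by luminescence.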

Assay [4] in a line: qHTS assay to identify small molecule agonists or antagonists of the thyroid stimulating hormone receptor (TSHR) signaling pathway - wild type cell line counter screen (AID 1259384). The gist of the method:
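Wild-type Hek293 cells, 800/well, 18 h at 37C, then compound with Ro20-1724 for 30 min RT. cAMP by HTRF (cAMP-d2/anti-cAMP cryptate), 1 h RT, fluorescence read. 15 concentrations, triplicates.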

The target in assay [5] is Thyrotropin receptor (Homo sapiens) (UniProt P16473). Nature of the assay: qHTS assay to identify small molecule antagonists of the thyroid stimulating hormone receptor (TSHR) signaling pathway (AID 1259385). Further: nearly all actives have a fitted effect of over 20% in size. Further: potency means the concentration at half of the fitted maximal effect. The gist of the method:
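TSHR-HEK293 cells (800/well) plated 18 h, then compounds with Ro20-1724 and TSH at 1.5 ng/mL final, 30 min at room temperature. cAMP quantified by HTRF (cAMP-d2/anti-cAMP-cryptate, 1 h); 15 concentrations in triplicate.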

Assay [6] is described as follows: qHTS assay to identify small molecule agonists of the estrogen receptor alpha (ER-alpha) signaling pathway in the presence of an antagonist - cell viability counter screen (AID 1259386; active means well fitted curve in the direction sought with a large enough effect in the repeat runs; an effect the other way counts as inactive or inconclusive;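 further: cells exposed to compounds for 22 h at 37 °C before the viability read; nearly all actives have a fitted effect of over 30% in size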; further: potency means the concentration at half of the fitted maximal effect). The gist of the method:
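Cytotoxicity was measured in parallel with the ERE-luciferase agonist screen, in the same wells. The cells were VM7Luc4E2, which endogenously express ER-alpha, and treatment was with compounds plus 10.0nM ICI-182,780 for 22hr.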

Assay [7] has as its target Progesterone receptor (Homo sapiens) (UniProt P06401). The experiment in a line: qHTS assay to identify small molecule agonists of the progesterone receptor (PR) signaling pathway (AID 1346784). Further: nearly all actives have a fitted effect of over 30% in size. Further: potency means the concentration at half of the fitted maximal effect. Summed up: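 Seed PR-UAS-bla HEK 293T cells (2% charcoal-stripped FBS), incubate 6 hr at 37C; add compounds in DMSO, 16 hr at 37C; add LiveBLAzer B/G substrate, 2 hr RT; read fluorescence intensity.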

A short description of assay [8]: qHTS assay to identify small molecule agonists of the androgen receptor (AR) signaling pathway in the presence of an antagonist - cell viability counter screen (AID 1259379; active means well fitted curve in the direction sought with a large enough effect in the repeat runs; an effect the other way counts as inactive or inconclusive; further: nearly all actives have a fitted effect of over 25% in size; further: potency means the concentration at half of the fitted maximal effect). Summed up:
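Cytotoxicity is assessed by CellTiter-Fluor in MDA-kb2 cells carrying an MMTV-driven luciferase reporter. Cells receive 3.0uM nilutamide plus compounds at 15 concentrations and incubate 16 hr at 37C without CO2 before fluorescence reading.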

Assay [9] has as its target Androgen receptor (Homo sapiens) (UniProt P10275). Nature of the assay: qHTS assay to identify small molecule agonists of the androgen receptor (AR) signaling pathway in the presence of an antagonist (AID 1259381). Further: nearly all actives have a fitted effect of over 15% in size. The gist of the method: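 Agonist-mode confirmation screen: human MDA-kb2 cells stably expressing luciferase under an MMTV promoter bearing AR and GR response elements, co-treated with 3.0uM nilutamide (final). Luminescence measured after 16hr compound incubation.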

Values joined by “and” are separate entries in the source; they are usually repeats but may differ in a detail not shown here. Equal entries are not always repeated. Records with an inconclusive call do not appear. Some structures have more than one record in an assay (separate samples or runs), and their calls can disagree. Active and inactive are the calls of the source. Unless noted, the call rests on the fitted dose curve.

Sequence of Thyrotropin receptor (Homo sapiens) (P16473 whole entry, looked up): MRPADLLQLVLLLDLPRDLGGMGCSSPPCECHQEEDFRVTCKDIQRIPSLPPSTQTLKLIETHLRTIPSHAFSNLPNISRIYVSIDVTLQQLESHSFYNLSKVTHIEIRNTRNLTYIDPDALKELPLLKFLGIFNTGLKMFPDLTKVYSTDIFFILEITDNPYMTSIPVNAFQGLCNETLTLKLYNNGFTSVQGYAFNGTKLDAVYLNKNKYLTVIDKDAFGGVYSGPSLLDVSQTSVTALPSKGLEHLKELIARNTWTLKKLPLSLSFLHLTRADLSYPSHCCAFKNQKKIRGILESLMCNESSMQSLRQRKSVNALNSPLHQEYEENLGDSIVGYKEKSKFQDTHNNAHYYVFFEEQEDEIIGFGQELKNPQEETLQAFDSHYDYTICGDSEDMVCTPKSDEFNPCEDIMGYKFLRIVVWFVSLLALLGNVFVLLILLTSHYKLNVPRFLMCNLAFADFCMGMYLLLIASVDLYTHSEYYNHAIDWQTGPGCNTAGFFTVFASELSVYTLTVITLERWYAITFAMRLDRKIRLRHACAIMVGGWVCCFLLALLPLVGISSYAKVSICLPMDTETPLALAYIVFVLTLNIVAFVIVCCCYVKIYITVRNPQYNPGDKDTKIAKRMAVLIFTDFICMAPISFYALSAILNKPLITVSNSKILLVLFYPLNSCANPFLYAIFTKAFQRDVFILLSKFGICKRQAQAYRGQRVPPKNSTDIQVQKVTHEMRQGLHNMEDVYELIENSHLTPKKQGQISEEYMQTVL
Sequence of Progesterone receptor (Homo sapiens) (P06401 whole entry, looked up): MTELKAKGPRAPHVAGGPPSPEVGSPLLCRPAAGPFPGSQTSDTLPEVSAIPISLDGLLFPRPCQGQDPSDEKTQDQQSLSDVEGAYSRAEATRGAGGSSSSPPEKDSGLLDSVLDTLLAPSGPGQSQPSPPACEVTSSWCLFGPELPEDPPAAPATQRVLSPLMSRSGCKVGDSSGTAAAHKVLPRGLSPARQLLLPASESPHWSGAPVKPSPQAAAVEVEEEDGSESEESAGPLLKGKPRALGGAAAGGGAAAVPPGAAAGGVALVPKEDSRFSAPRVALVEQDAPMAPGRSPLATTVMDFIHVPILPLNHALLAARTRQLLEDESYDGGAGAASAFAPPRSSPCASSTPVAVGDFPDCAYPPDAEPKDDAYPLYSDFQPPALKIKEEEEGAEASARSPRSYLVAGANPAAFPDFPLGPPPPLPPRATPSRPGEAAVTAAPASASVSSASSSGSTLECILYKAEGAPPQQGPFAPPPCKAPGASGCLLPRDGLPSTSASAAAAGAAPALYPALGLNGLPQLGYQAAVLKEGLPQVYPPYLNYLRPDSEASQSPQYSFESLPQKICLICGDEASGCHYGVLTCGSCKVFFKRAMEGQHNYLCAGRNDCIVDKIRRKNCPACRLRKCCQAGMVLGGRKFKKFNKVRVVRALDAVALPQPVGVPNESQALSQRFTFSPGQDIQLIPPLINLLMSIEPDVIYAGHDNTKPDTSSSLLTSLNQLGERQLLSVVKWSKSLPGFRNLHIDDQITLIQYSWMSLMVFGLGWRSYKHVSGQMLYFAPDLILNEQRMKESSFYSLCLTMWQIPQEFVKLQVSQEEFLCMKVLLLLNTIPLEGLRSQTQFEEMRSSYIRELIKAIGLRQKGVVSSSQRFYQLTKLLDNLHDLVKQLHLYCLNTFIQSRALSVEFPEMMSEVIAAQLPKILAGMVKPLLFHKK
Sequence of Estrogen receptor (Homo sapiens) (P03372 whole entry, looked up): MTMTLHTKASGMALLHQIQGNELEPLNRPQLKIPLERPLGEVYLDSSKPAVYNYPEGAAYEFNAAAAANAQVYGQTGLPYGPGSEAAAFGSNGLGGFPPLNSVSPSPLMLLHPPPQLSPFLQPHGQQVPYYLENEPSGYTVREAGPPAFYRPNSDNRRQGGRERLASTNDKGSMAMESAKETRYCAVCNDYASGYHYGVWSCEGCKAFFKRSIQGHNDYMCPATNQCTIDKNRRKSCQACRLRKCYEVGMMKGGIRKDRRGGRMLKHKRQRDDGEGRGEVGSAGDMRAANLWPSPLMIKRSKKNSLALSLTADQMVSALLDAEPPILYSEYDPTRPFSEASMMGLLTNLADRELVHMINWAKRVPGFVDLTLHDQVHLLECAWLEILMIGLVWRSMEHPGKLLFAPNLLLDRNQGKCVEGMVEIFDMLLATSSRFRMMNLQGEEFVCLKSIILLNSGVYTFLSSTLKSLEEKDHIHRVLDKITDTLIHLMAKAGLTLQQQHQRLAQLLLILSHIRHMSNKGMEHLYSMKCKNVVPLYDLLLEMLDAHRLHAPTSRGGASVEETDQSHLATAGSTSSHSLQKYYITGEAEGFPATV
Sequence of Androgen receptor (Homo sapiens) (P10275 whole entry, looked up): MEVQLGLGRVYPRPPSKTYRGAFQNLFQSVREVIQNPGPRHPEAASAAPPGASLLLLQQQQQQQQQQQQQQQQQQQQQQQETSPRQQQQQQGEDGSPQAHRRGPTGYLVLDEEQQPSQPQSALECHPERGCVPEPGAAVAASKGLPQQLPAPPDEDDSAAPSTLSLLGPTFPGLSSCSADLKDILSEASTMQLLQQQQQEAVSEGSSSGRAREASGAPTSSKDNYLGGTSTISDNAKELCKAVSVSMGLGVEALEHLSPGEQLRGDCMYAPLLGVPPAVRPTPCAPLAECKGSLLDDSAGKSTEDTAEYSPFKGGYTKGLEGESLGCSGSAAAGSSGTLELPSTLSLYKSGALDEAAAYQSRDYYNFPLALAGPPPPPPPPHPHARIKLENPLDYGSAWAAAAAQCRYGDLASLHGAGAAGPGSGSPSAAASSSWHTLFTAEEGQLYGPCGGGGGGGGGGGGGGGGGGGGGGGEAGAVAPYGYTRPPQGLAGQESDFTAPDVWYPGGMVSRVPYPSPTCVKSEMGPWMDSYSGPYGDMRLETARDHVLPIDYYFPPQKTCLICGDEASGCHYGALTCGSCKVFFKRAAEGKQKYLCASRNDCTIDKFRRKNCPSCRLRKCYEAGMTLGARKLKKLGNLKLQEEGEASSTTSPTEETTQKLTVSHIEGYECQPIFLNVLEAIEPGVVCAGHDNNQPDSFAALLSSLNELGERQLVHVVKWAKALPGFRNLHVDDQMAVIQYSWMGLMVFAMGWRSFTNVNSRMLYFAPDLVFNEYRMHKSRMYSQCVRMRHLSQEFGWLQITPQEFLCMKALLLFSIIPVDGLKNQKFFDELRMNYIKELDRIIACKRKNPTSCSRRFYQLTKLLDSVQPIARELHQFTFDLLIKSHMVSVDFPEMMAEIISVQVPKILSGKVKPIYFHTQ

Consider `CC(=O)CC(C)=O`, for which the Potency result in [1], in [2], in [3], in assay [4], in assay [5] and in [6] was “inactive” each time.
With `CC(C)CCOC(=O)c1ccc(N(C)C)cc1`, the Potency result in [1], in assay [2], in assay [4] and in assay [7] was “inactive” throughout. In addition, the Potency in assay [3] is 2.98 µM (active).
Consider `CC(C)C(=O)c1c(C(C)C)nn2ccccc12`, for which the Potency result in assay [1], in assay [2], in assay [6] and in assay [7] was “inactive” each time.
`CCN(CC)c1ccc2c(C)cc(=O)oc2c1`: the Potency entry in assay [8], in assay [2], in [3], in assay [4], in [5] and in assay [6] was “inactive” throughout. In addition, the Potency in [7] was 30.9 µM (active) and 34.4 µM (active).
`NNCCc1ccccc1`: the Potency entry in assay [8], in assay [1], in assay [2], in [4], in [5] and in assay [6] was “inactive” in each case. Besides, the Potency entry in assay [7] is “inactive”.
`CCCCC(CC)COC(=O)CC(C(=O)OCC(CC)CCCC)S(=O)(=O)O` (stereo not drawn): the Potency was 26.3 µM (active) and 30.6 µM (active) in assay [1]; 29.5 µM (active) and 27.3 µM (active) in assay [2]. Further, the Potency entry in assay [3] and in [6] was “inactive” each time.
Consider `CCC(C)(C)C(=O)O[C@H]1C[C@@H](C)C=C2C=C[C@H](C)[C@H](CC[C@@H]3C[C@@H](O)CC(=O)O3)[C@H]21`, for which the Potency in [1] is 27.3 µM (active) and 13.3 µM (active); in [2], 11.9 µM (active). For the same molecule, the Potency result in assay [3], in assay [4], in assay [5] and in assay [6] was “inactive” each time.
For the molecule `O`, the Potency result in assay [8], in assay [1], in assay [2], in [4], in assay [5] and in assay [6] was “inactive” each time. In addition, the Potency result in assay [7] was “inactive”.
For `COc1cc(C(=S)N2CCOCC2)ccc1O`, the Potency result in [1], in assay [9], in assay [2], in assay [3], in [4] and in assay [5] was “inactive” each time. Also, the Potency result in assay [6] and in [7] was “inactive” each time.
On to `Cc1occc(=O)c1OC(=O)C(C)C`, for which the Potency entry in assay [1], in assay [2], in [4], in assay [5], in assay [6] and in assay [7] was “inactive” in each case.
`O=C1CC2(CCCC2)CC(=O)N1CCCCN1CCN(c2ncccn2)CC1`: the Potency result in assay [8], in [2], in assay [4], in assay [5], in [6] and in assay [7] was “inactive” each time. Further, in assay [1], the Potency is 4.86 µM (active).
Take `CCN(CC)C(=S)SSC(=S)N(CC)CC`: the Potency in assay [1] is 222 nM (active) and 133 nM (active). For the same molecule, the Potency entry in assay [9], in [3], in [4], in assay [5], in [6] and in [7] was “inactive” each time.
Consider `Nc1ccc2cc3ccccc3cc2c1`, for which the Potency entry in assay [2], in assay [4], in [5] and in assay [6] was “inactive” in each case. Also, the Potency in assay [3] was 1.75 µM (active) and 13.7 µM (active).
Regarding `COc1ccc(CCN2CCC(Nc3nc4ccccc4n3Cc3ccc(F)cc3)CC2)cc1`, the Potency was 17.6 µM (active) and 21.1 µM (active) in [8]; 9.9 µM (active) and 23.7 µM (active) in [1]; 9.9 µM (active) and 21.1 µM (active) in assay [2]; 31.3 µM (active) and inactive in assay [5]; 39.4 µM (active) and inactive in assay [6]. In addition, the Potency entry in assay [4] and in assay [7] was “inactive” in each case.
Take `c1cc(C(c2ccc(OCC3CO3)cc2)C(c2ccc(OCC3CO3)cc2)c2ccc(OCC3CO3)cc2)ccc1OCC1CO1` (stereo not drawn): the Potency result in assay [8], in assay [2], in assay [3], in [4], in assay [5] and in [6] was “inactive” each time. Moreover, the Potency entry in assay [7] was “inactive”.
Regarding `NC(N)=NC(=O)Cc1c(Cl)cccc1Cl`, the Potency result in [8], in assay [1], in [2], in assay [4], in [5] and in assay [6] was “inactive” in each case. Moreover, the Potency entry in assay [7] was “inactive”.
On to `CCc1ccc(C(c2ccc(CC)cc2)C(Cl)Cl)cc1`, for which the Potency entry in assay [1], in [9], in [2], in assay [3], in [4] and in assay [5] was “inactive” each time. In addition, the Potency entry in assay [6] and in assay [7] was “inactive” throughout.
